We go through 14 compounds from PubChem BioAssay (EPA / NIEHS).

Structures are written as SMILES. Inconclusive results are not listed. Calls of active or inactive are those of the source. The calls were made as follows: active = hit-call score of the fitted dose curve at least 0.9, where 1 is the maximum; inconclusive = response in the unintended direction; inactive = score below 0.9.

Sequence of AR (gene 367) (P10275 whole entry, looked up): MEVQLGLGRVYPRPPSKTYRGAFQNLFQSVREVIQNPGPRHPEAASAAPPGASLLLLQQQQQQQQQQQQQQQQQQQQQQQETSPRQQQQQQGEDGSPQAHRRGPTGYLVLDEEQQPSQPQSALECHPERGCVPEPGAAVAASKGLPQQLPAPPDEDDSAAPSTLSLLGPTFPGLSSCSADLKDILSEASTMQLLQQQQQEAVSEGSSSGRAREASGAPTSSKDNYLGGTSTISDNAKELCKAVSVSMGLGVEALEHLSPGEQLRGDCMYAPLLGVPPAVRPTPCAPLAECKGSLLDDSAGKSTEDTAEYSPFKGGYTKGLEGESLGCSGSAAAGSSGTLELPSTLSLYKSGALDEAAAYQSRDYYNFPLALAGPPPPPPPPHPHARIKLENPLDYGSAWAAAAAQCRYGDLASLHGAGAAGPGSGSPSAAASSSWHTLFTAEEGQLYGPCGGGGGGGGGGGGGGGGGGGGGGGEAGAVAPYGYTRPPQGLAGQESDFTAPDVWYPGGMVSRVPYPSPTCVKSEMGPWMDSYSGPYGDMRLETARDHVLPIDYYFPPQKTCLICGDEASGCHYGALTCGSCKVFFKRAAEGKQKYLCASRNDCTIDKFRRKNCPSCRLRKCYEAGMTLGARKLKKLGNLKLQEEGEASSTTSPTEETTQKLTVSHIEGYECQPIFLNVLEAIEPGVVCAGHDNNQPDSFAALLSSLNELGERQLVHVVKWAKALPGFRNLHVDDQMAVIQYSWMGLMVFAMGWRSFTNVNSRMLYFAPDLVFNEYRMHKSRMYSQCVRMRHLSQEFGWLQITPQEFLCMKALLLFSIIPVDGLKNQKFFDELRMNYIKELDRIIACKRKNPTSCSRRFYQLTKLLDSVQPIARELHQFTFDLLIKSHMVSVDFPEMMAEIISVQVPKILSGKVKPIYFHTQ

One test has as its target AR (gene 367) (UniProt P10275). Kind of test: ACEA_AR_agonist_80hr: ACEA Biosciences xCELLigence Real-Time Cell Analysis on Androgen Receptor Agonism for Proliferation (AID 2283783).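 Also: hits increase impedance growth signal above DMSO baseline.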 In outline:
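Real-time cell-growth kinetics were recorded by electrode impedance in 22Rv1 cells exposed to test chemicals up to 100 uM final; the 80 h timepoint served as the readout, fitted upward relative to DMSO controls, in biological duplicate.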
Consider `Cc1ccc(N)cc1O`, for which the result was inactive.
For the compound `O=C(O)c1cccc(N(Cc2cccnc2)c2ccc(OC(F)F)c(OC(F)F)c2)c1`, the AC50 (as a rule, the concentration at which the activity in the assay is half-maximal) is 10.5 µM (active).
Consider `Oc1ccc2c(c1)-c1ccccc1C2`, for which the call was inactive.

Test system in a further test: not listed separately
Kind of test: STM_H9_NormalizedViability: Cytotoxicity Assessment at 120 hours in the Stemina devTOX quickPredict H9 human embryonic stem cell (hESC)-based Assay (AID 2283784). In outline:
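Viability endpoint: background-corrected CellTiter-Fluor RFU expressed relative to the 0.1% DMSO mean on each plate. Undifferentiated H9 cells were treated with daily re-dosing and media change, and loss of signal was fitted.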
Regarding `CC(C)c1cccc(C(C)C)c1N1C(=O)c2ccc(O)cc2C1=O`, the AC50 is 20.6 µM (active).
For `CC(C)=CCCC(C)=CC=O`, the outcome was inactive.
In the case of `Cn1cnc([N+](=O)[O-])c1Sc1ncnc2nc[nH]c12`, the AC50 is 4.02 µM (active).
For `CCC(C)(C)C(=O)O[C@H]1C[C@@H](C)C=C2C=C[C@H](C)[C@H](CC[C@@H]3C[C@@H](O)CC(=O)O3)[C@H]21`, the result was inactive.
Same read-out and setting: the value for `CC(C)CC(C)(O)C#CC(C)(O)CC(C)C` (centres undefined) was “inactive”.
`Fc1ccccc1[C@@H](F)COC1CCC(Nc2ncnc3[nH]ncc23)CC1` (some centres undefined): the result was inactive.
Same read-out and setting: with `Cn1c(=O)c2c(ncn2C)n(C)c1=O` the entry was “inactive”; with `O=c1[nH]c2ccc(S(=O)CCN3CCC(Cc4ccc(F)cc4)CC3)cc2o1` (centres undefined), “inactive”.
Consider `COc1cccc(-c2ccc(/C=C\CN3CCCCCC3)cc2Cl)c1`, for which the AC50 is 1.1 µM (active).
Turning to `CC(C)CCO`, the outcome was inactive.
As to `Nc1nc2ncc(CNc3ccc(C(=O)N[C@@H](CCC(=O)O)C(=O)O)cc3)nc2c(=O)[nH]1`, the outcome was inactive.
